# In PubChem BioAssay AID463173 (ICCB-Longwood Screening Facility, Harvard Medical School, 2010):
# The campaign covered roughly 52,000 compounds. About 4,300 (8.3%) were called active. Only a selection was taken, and actives are over-represented in it overall. A number with no mark means an inactive call. No stated cut-off is given here; in the data, active means survival mostly below about 52% (no sharp cut-off); inactive means mostly above about 56%.
# Test system: DeltatarO mutant
# Test: growth inhibition of S. aureus wild type versus tarO mutant, primary screen, teichoic acid synthesis inhibitors, RN4220, OD600 (AID 463173)
# Details: OD600, 18 h, hits give low values, screened at 18.75 µg/mL (by protocol)
row,Structure (SMILES),survival
1,Cc1c(Cl)cccc1N1C(N)=C(C#N)C(c2cc(CN3CCOCC3)cs2)C2=C1CCCC2=O (configuration not stated),128%
2,COc1ccccc1N1CCN(C(=O)c2cc(-c3ccc(C)c(F)c3)on2)CC1,66%
3,CCOC(=O)c1c(C)[nH]c(C)c1S(=O)(=O)N1CCCC(C(=O)N2CCN(c3ccccc3F)CC2)C1 (configuration not stated),84%
4,COc1cc(OC)c(NC(=O)c2noc3c2CSc2ccccc2-3)cc1Cl,69%
5,CCOC(=O)c1cnc2ccc(C(=O)OC)cc2c1Nc1ccc(OCc2ccccc2Cl)cc1,151%
6,CCc1ccc(NC(=O)CC2C(=O)N(c3cccc(C)c3)C(=O)N2Cc2cccc(OC)c2)cc1 (configuration not stated),92%
7,Cc1cc(C)c2c(=O)c3c(oc2c1)C(=O)N(Cc1ccco1)C3c1ccc(F)cc1 (configuration not stated),53%
8,COc1ccc(C)cc1NC(=O)Cn1c(=O)n(Cc2nc(C)no2)c(=O)c2ccccc21,79%
9,Cc1c(C(=O)Nc2cccc(F)c2)sc2nc(-c3cc4ccccc4oc3=O)[nH]c(=O)c12,37% (active)
10,CCOC(=O)/C(C#N)=C/c1ccc(-c2ccc(Br)cc2)o1,81%
11,Cc1cccc(C)c1Nc1c(-c2ccccc2F)nc2cccc(C)n12,6% (active)
12,CCSc1nc2c([nH]c3ccccc32)c(=O)n1CC,68%
13,CC1CCN(c2oc(-c3ccc(COc4ccc(Cl)cc4)o3)nc2C#N)CC1,81%
14,CC1=CCC2C(=O)N(C3CCCCC3)C(=O)C2C1 (configuration not stated),79%
15,c1nc(N2CCCC2)c2c3c(sc2n1)CCC3,70%
16,O=C(Nc1ccc(N2CCC(N3CCCCC3)CC2)c(C(=O)O)c1)c1ccccc1,96%
17,COc1ccc(OCC2CNC(=O)O2)cc1 (configuration not stated),61%
18,COc1ccc(NC(=O)CSc2nnc(-c3nonc3NC(C)=O)n2-c2ccccc2)cc1,60% (active)
19,O=C(Nc1ccc2oc(-c3ccc(O)c(Br)c3)nc2c1)c1cc2ccccc2o1,49%
20,Fc1ccc(Nc2c(-c3c[nH]c4ccccc34)nc3ccccn23)cc1,70%
21,COc1ccc(NC(=O)C2CCN(S(=O)(=O)c3ccc4c(c3)CCCC(=O)N4)CC2)cc1Cl,78%
22,COc1ccc(N(CC(=O)Nc2ccc(Cl)cc2C)S(=O)(=O)c2ccccc2)c(OC)c1,113%
23,Cc1nc2ccc(S(=O)(=O)NCC(=O)Nc3ccc(F)cc3F)cc2s1,120%
24,CCOC(=O)Cn1c(=O)n(CC2CCCO2)c2nc(-c3ccc(C)cc3)nc(C(N)=O)c21 (configuration not stated),67%

row,Structure (SMILES),survival
1,CCS(=O)(=O)N1CCc2cc(C(=O)Nc3cc(C)cc(C)c3)ccc21,80%
2,Cc1ccccc1C(=O)Nc1ccc2nc(N3CCCCC3)cc(C)c2c1,32% (active)
3,COc1ccc2sc(C)[n+](CCO)c2c1,81%
4,CNC(=O)c1cnc2sc(N3CCC(C)CC3)nn2c1=O,78%
5,CCOc1ccc(C(=O)Nc2ccc(-c3nc4cc(CC)ccc4o3)cc2)cc1,61%
6,COc1ccc(OC)c(NC(=O)c2nc(S(=O)(=O)Cc3ccc(F)cc3)ncc2Cl)c1,-5% (active)
7,COc1ccc(-n2ncc(C(=O)N3CCN(C(=O)c4ccco4)CC3)c2C2CCN(C(=O)OC(C)(C)C)CC2)cc1,86%
8,Cc1ccc2nc(-c3ccc(Cl)c(NC(=O)c4cccnc4)c3)oc2c1,126%
9,Cc1ccc(NC(=O)c2ccc(Cl)cc2Cl)c(C(=O)c2ccccc2)c1,-1% (active)
10,FC(F)(F)c1cccc(Nc2c3c(nc4ccc(Cl)cc24)CCC3)c1,9% (active)
11,COC(=O)c1c(NC(=O)c2ccccc2C(=O)O)sc2c1CCCC2,92%
12,O=C(C1=C(N2CCCCC2)c2ccccc2S(=O)(=O)N1)c1ccccc1,94%
13,Cn1c(=O)c(=O)n(C)c2cc(S(=O)(=O)CCC(=O)Nc3cccc(C(F)(F)F)c3)ccc21,80%
14,Cc1ccc(CCNC(=O)c2ccc3c(c2)N(Cc2ccc(F)cc2)CCS3)cc1,71%
15,Cc1ccccc1Cn1ccn(-c2ccc(F)c(F)c2)c(=O)c1=O,76%
16,Cc1cc(C)nc(NS(=O)(=O)c2ccc(NC(=O)COc3ccc(Cl)cc3C)cc2)n1,63%
17,Cc1ccc(NC(=O)CSc2nc(-c3ccco3)cc(C(F)(F)F)n2)cc1,129%
18,Cc1ccc(CCNC(=O)CCSCc2ccc(Cl)cc2)cc1,82%
19,CCN(CC)C(=O)c1ccccc1C,48% (active)
20,Cc1cc(C)c(NC(=O)c2cc(C)nc3c2c(C)nn3-c2cccc(F)c2)c(C)c1,94%
21,CC1CCN(C(=O)Cn2cc(SCC(=O)NCc3ccccc3Cl)c3ccccc32)CC1,64%
22,Cc1c(Cl)cccc1NC(=O)c1ccc(NC(=O)N2CCSc3ncccc32)cc1,72%
23,CC1CCc2onc(C(=O)N3CCN(c4cccc(Cl)c4)CC3)c2C1 (configuration not stated),69%
